The full list was thinned out, with hits kept by preference.
HIV RNase H inh: inhibitors of HIV-1 reverse transcriptase RNase H. RT-RNase H RNA/DNA duplex cleavage, fluorescence. 1.9% of 65,000 active. P04585. inhibition, % at 10 µM; in the data active = inhibition above about 50%
Of the large screens only hits and unclear results are named; the others gave an inactive call.

Cc1ccc(Cn2ccc(NC(=O)c3cc(CC(C)C)on3)n2)cc1	none
COC(=O)c1cc(Br)c(=O)n(CCC2=CCCCC2)c1	none
COc1cccc(NC(=O)COc2ccc(N3CC(C(=O)NCC(C)C)CC3=O)cc2)c1 (centres undefined)	none
COc1ccc(N2CCN(C(c3ccccc3)c3sc4nc(C)nn4c3O)CC2)cc1 (centres undefined)	none
O=c1nc2s/c(=C\c3ccco3)c(=O)n2nc1Cc1ccc(F)cc1	HIV RNase H inh 53
Cc1cc(C)c(S(=O)(=O)Nc2ccc(O)cc2)cc1C	none
O=C(O)c1ccc2c(c1)C(=O)N(c1cc(C(=O)O)ccc1Br)C2=O	none
CCCc1cc(C(=O)Nc2sc3c(c2C(=O)OCC)CCCC3)no1	none
CCCCCn1c(SCCc2ccccc2)nc2c1c(=O)[nH]c(=O)n2C	none
CCCOC(=O)C1[C@H]2C(=O)N(CC3CCCO3)C[C@]23C=C[C@H]1O3 (some centres undefined)	none
CCOC(=O)C(C)Oc1ccc(C2NC(=O)NC(C)=C2C(=O)Nc2ccccc2C)cc1 (centres undefined)	none
Cn1c(=O)c2c(SCC(=O)NCC3CCCO3)nc(-c3cccs3)nc2n(C)c1=O (centres undefined)	none
COc1ccc(C(=O)CSc2nnc(-c3cc(C)cc(C)c3)o2)cc1	none
Fc1ccc(CSc2nncn2NCc2ccc3c(c2)OCO3)cc1	none
Cc1oc(-c2ccc(F)cc2)cc1-c1nn2c(-c3ccco3)nnc2s1	none
CC1CCCCC1n1c(=S)[nH]c2ccccc2c1=O (centres undefined)	none
Cc1cccc(NC(=O)Cn2cnc3ccc(S(=O)(=O)N4CCC(C)CC4)cc3c2=O)n1	none
c1csc(CSc2nc3ccccc3s2)c1	none
COc1ccc(CN(CCN2CCOCC2)C(=O)c2c(F)cccc2F)cc1OC	HIV RNase H inh 62
Cc1ccc(OCC(=O)Nc2cccc(-c3nnc(-c4ccccc4)o3)c2)cc1	none
Cc1ccc(C)c(S(=O)(=O)Nc2ccc(O)cc2)c1	none
Nc1ccc2nn(-c3cccc4ccccc34)nc2c1	none
O=C(NCc1ccco1)C1CC(=O)N(c2ccc(O)cc2)C1 (centres undefined)	none
CC(C)OC(=O)CCC1(C(=O)O)CCC(=O)NC1 (centres undefined)	none
CSc1nc2sc3c(c2c2nnnn12)CC(C)(C)OC3	none
COCC(=O)/C=C1\Sc2ccccc2N1C	none
Cc1ccc(-c2nc3s/c(=C\c4ccco4)c(=O)n3n2)cc1	none
CCOC(=O)N1CCC(Nc2c(N3CCN(c4cccc(C(F)(F)F)c4)CC3)c(=O)c2=O)CC1	none
Cc1ccc(-c2nnn(CC(=O)N3CCN(c4ccccc4)CC3)n2)o1	none
Cc1ccc(-c2nnn(CCC(=O)NC3CCCC3)n2)cc1	none
O=C(COC(=O)c1cc(=O)[nH]c2ccccc12)NC(=O)NC1CCCCC1	none
Cc1ccc(NS(=O)(=O)c2ccc(C(=O)N3CCCN(C)CC3)cc2)cc1	none
c1ccc(OCc2nnc3sc(-c4cccs4)nn23)cc1	none
ONC=Nc1cccc2nonc12	none
O=C(Nc1ccc2nc(-c3ccc(Br)o3)[nH]c2c1)c1ccco1	HIV RNase H inh 55
CN(C)c1ccc(-c2nn3c(-c4ccc(Cl)cc4Cl)nnc3s2)cc1	none
CCOC(=O)Nc1sc(=S)n(C)c1C	none
C=C(C)Cn1c(-c2ccc(OC)cc2)nc2ccccc21	none
O=C(Nc1cccc(-c2nc3ccccc3[nH]2)c1)c1cccc(NC(=O)c2ccco2)c1	HIV RNase H inh 64
COc1ccc(NC(=O)CNS(=O)(=O)c2cccc3nonc23)c(OC)c1	none
O=C(NCc1ccccc1)c1ccc(COCC(F)(F)F)o1	none
Cc1c(=O)n(OCc2ccccc2F)c2ccccc2[n+]1[O-]	none
O=C(COc1ccc(-n2cnnn2)cc1)NCCc1ccc(F)cc1	none
COC(=O)c1c(NC(=O)c2nc3ncccn3n2)sc(C(=O)N(C)C)c1C	none
O=C(CSc1nc2ccccc2s1)NC(=O)NCc1ccco1	none
Cc1nc(N2CCN(S(=O)(=O)c3cccc4nonc34)CC2)c2c3c(sc2n1)CCCC3	none
O=C(Nc1ccc(N2CCCC2)cc1)c1cccc(F)c1	HIV RNase H inh 59
O=S(=O)(Nc1ccc2nc(-c3ccc(Br)o3)[nH]c2c1)c1ccccc1	none
COc1cc(CSc2nnnn2-c2ccc(C)cc2)cc(OC)c1OC	none
Cc1cc2cc3c(cc2nc1SCC(=O)N1CCN(C(=O)c2ccco2)CC1)OCO3	none
O=C1c2ccccc2C(=O)N1CCN1CCCCC1	none
CCOC(=O)N1CCN(C(=O)Nc2ccc3nc(C)c(C)nc3c2)CC1	none
COc1ccc(-c2nnc3sc(-c4ccccn4)nn23)cc1	none
Cc1oc(-c2ccc(Cl)cc2)cc1-c1nn2c(-c3ccco3)nnc2s1	none
CCOC(=O)c1cnc(-c2ccccc2)nc1N	none
CCOC(=O)C1CCN(C(=O)c2cnn3c(C)cc(C)nc23)CC1	none
Cc1n[nH]c(C)c1S(=O)(=O)N(CC(=O)N1CCc2ccccc21)c1ccc(C(C)C)cc1	HIV RNase H inh 51
O=c1cc(CSc2nnc(-c3cccs3)n2Cc2ccccc2)nc2sc3ccccc3n12	HIV RNase H inh 51
CN1CCN(Cc2c(O)ccc3occ(C(=O)c4ccccc4)c23)CC1	none
COc1ccccc1C1CC(=O)NC(SCC(=O)Nc2ccccc2)=C1C#N (centres undefined)	none
CC(=O)N1CCN(c2ccc(N=Cc3c(O)n(-c4ccc(Cl)cc4)c(=O)[nH]c3=O)cc2)CC1	none
COc1ccc(OC)c(N2Cc3cc(C)c(C)cc3C2)c1	HIV RNase H inh 62
Cc1ccc(C)c(Cn2c(CN(C)Cc3ccccc3)nc3c2c(=O)n(C)c(=O)n3C)c1	none
Cc1ccc(S(=O)(=O)NCCOC(=O)Nc2sc(=S)n(C)c2C)cc1	HIV RNase H inh 50
CCOC(=O)Cn1c(=O)oc2cc(S(=O)(=O)Nc3ccc(N(CC)CC)cc3C)ccc21	HIV RNase H inh 50
CCOC(=O)c1cc(-c2ccccc2)sc1N	HIV RNase H inh 65
CCCCCCn1c(SCC(C)C)nc2c1c(=O)[nH]c(=O)n2C	none
CCOC(=O)c1cnn(-c2nc(SC)nc3sc4c(c23)CCC4)c1N	HIV RNase H inh 55
COc1ccc(-c2cn3c(C)c(C(=O)Nc4cccc(C)n4)sc3n2)cc1	HIV RNase H inh 51
Cc1cc(NC(=O)c2cc(-c3ccc4c(c3)OCO4)on2)n(-c2ccccc2)n1	HIV RNase H inh 55
CCc1nnc(NC(=O)c2ccc(S(=O)(=O)N(CCOC)CCOC)cc2)o1	none
Cc1ccc(-n2c(O)c(C=Nc3ccccc3N)c(=O)[nH]c2=O)cc1C	none
CCOc1ccccc1N1Cc2cc(C)c(C)cc2C1	HIV RNase H inh 53
O=C(NCc1ccncc1)Nc1ccc(F)cc1	none
O=C(OCCN1C(=O)c2ccccc2C1=O)C1CCN(S(=O)(=O)c2cccs2)CC1	none
CCOC(=O)c1sc(NC(=O)C2CCCO2)c(C(=O)OCC)c1C (centres undefined)	none
CCOC(=O)c1cnn(-c2nc(C)nc3sc4c(c23)CCC4)c1N	none
CCOC(=O)CS(=O)(=O)c1nc(-c2ccc(F)cc2)cc(C(F)(F)F)n1	HIV RNase H inh 55
O=C(NCC12CC3CC(CC(C3)C1)C2)c1cc2n(n1)C(C(F)(F)F)CC(c1ccco1)N2 (centres undefined)	none
COC(=O)C1CCCN1C(=O)C1CCCN1C(=O)CNC(=O)OCc1ccccc1 (centres undefined)	none
Cc1ccc(NC(=O)COC(=O)c2ccn(C)n2)cc1	none
Cc1cc2nc(-c3ccc(SCC(=O)N4CCOCC4)nc3)[nH]c2cc1C	none
O=C1c2ccccc2C(Nc2ccc(F)cc2F)N1CCN1CCOCC1 (centres undefined)	none
O=C(Nc1cccnc1)c1coc(=O)c2ccccc12	none
COCCNC(=O)c1ccc(C(=O)NCCOC)s1	none
COC(=O)c1sc2ccccc2c1N	HIV RNase H inh 54
